The target of assay [1] is Calcium and integrin-binding protein 1 (Homo sapiens) (UniProt Q99828). Nature of the assay: Primary qHTS for Identification of Calcium Integrin Binding Protein 1 (CIB1) Competitor (AID 1508620). Further: potency means the concentration at half of the fitted maximal effect. The gist of the method: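 Fluorescence polarization competition: GST-tagged CIB1 (1 uM final) preincubated with compound 15 min at room temperature, then FITC-labelled alphaIIb peptide (100 nM final) added. After 15 min at room temperature, polarization read at Ex 480/Em 540.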
Calcium and integrin-binding protein 1 (Homo sapiens), sequence (Q99828 whole entry, looked up): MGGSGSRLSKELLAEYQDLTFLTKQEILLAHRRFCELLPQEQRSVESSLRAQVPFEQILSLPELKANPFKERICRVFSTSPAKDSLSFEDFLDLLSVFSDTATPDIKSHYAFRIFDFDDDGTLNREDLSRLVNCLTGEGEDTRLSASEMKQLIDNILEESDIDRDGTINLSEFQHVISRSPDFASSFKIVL

Assay [2] is described as follows: Primary qHTS for small molecule stabilizers of the endoplasmic reticulum resident proteome: Secreted ER Calcium Modulated Protein (SERCaMP) assay (AID 1508630). The gist of the method:
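GLuc-SERCaMP-expressing SH-SY5Y cells, pretreated 16 h with compound, are challenged with thapsigargin to empty ER calcium stores; after 4 h, coelenterazine is added directly to the medium and luminescence is imaged.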
(In general: In qHTS, concentration-response curves come from the screen itself.)

Assay [3] is described as follows: Counterscreen qHTS for small molecule stabilizers of the endoplasmic reticulum resident proteome: GLuc-NoTag assay (AID 1508627).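 Further: SH-SY5Y cells given compound then 100 nM thapsigargin to empty ER calcium; series mostly up to about 76 µM.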 An outline of the steps: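 SH-SY5Y cells stably expressing constitutively secreted GLuc without SERCaMP tag, exposed to compound for 19 hr, then to 100 nM thapsigargin for 4 hr at 37C. Medium luciferase was read by coelenterazine luminescence without lysis.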
A general note: A counterscreen serves to expose hits that act by an unwanted route or on another target.

Assay [4] is described as follows: Primary qHTS for inhibitors of nuclear receptor binding SET domain protein 2 (NSD2) in an isogenic RCH-ACV NSD2 p.E1099K mutant (9B) (AID 1645876). Further: nearly all actives have a fitted effect of over 70% in size.

This passage reports Potency results from PubChem BioAssay (NCATS).

Inconclusive results are not listed. Where a call stands in place of a potency, no number is given. Active and inactive are the calls of the source. The call rests on the fitted dose curve; in most records, active means well fitted curve in the direction sought with a large enough effect; inconclusive means small, poorly fitted or top-dose-only effect, or another doubt; inactive means no such curve, though single readings can be large; an effect the other way counts as inactive or inconclusive.

With `CCC(c1ccc(O)cc1)C(CC)c1ccc(O)cc1` (configuration not stated), the Potency result in assay [1] and in assay [2] was “inactive” throughout.

As for `C=C1c2cccc(O)c2C(O)=C2C(=O)[C@@]3(O)C(O)=C(C(N)=O)C(=O)[C@@H](N(C)C)[C@@H]3[C@@H](O)[C@H]12`, the Potency result in assay [1] and in assay [2] was “inactive” throughout.

Consider `CCCCCCOC(=O)N=C(N)c1ccc(NCc2nc3cc(C(=O)N(CCC(=O)OCC)c4ccccn4)ccc3n2C)cc1`, for which the Potency result in assay [1] and in assay [2] was “inactive” in each case.

On to `CN(C)CCOc1ccc(-c2nc(-c3ccc4c(c3)CCC4=NO)c(-c3ccncc3)[nH]2)cc1`, for which the Potency result in assay [1] and in assay [2] was “inactive” in each case.

Turning to `Cc1cc2nc3c(=O)[nH]c(=O)nc-3n(CC(O)C(O)C(O)CO)c2cc1C` (configuration not stated), the Potency in assay [1] was 6.81 µM (active). In addition, the Potency entry in assay [3] and in assay [4] was “inactive” each time.

Regarding `C[C@H](CCC(=O)O)[C@H]1CC[C@H]2[C@H]3[C@@H](CC[C@]12C)[C@@]1(C)CC[C@@H](O)C[C@H]1C[C@@H]3O`, the Potency result in assay [1] and in assay [2] was “inactive” throughout.

As to `COc1c(C)c2c(c(O)c1CC=C(C)CCC(=O)OCCN1CCOCC1)C(=O)OC2`, the Potency result in assay [1] and in assay [2] was “inactive” each time.

Regarding `C[C@@H]1[C@H](O)[C@@H](C)C=CC=CC=CC=CC=CC=CC=C[C@H](O[C@@H]2O[C@H](C)[C@H](O)[C@H](N)[C@@H]2O)C[C@@H]2O[C@](O)(C[C@@H](O)C[C@@H](O)[C@H](O)CC[C@@H](O)C[C@@H](O)CC(=O)O[C@H]1C)C[C@H](O)[C@@H]2C(=O)O`, the Potency result in assay [1] and in assay [2] was “inactive” each time.

Turning to `CN1CCC[C@H]1CCO[C@](C)(c1ccccc1)c1ccc(Cl)cc1`, the Potency result in assay [1] and in assay [3] was “inactive” in each case.

On to `COc1ccc2ccc(=O)oc2c1CC=C(C)C`, for which the Potency result in assay [1] and in assay [2] was “inactive” throughout.

As to `CCC(=O)OCC(=O)[C@@]1(OC(=O)CC)[C@@H](C)C[C@@H]2[C@H]3CCC4=CC(=O)C=C[C@]4(C)[C@@]3(F)[C@@H](O)C[C@@]21C`, the Potency result in assay [1] was “inactive”.
